# Pf growth 48h = P. falciparum growth inhibition at 48 hours (one generation). P. falciparum luciferase growth in erythrocytes, 48 h. hit rate 5.9% among 310,000. Potency, µM (doses to about 28.7 µM), for inactives: top-dose activity change, negative = inhibition, usual class: inhibitors; active = well fitted inhibition curve with a large enough effect; inconclusive = small, poorly fitted or top-dose-only effect, or another doubt; inactive = no such curve, though single readings can be large or run the other way; note: potency is the fitted concentration of half-maximal effect; % is set by controls: 0 for no effect and ±100 for the full control effect
#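 Firefly luciferase activity from engineered P. falciparum reports growth; inhibitors lower the luminescent signal. Cultures contained 2% hematocrit erythrocytes at 0.1% final parasitemia.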
# Pf growth 96h = P. falciparum growth inhibition at 96 hours; P. falciparum luciferase reporter growth, 96 h; Potency, µM (titrated, usually from 28.7 µM), for the others: at the highest dose activity change, negative = inhibition, usual class: inhibitors; hit rate 6.9% among 320,000; AID 504834; active = well fitted inhibition curve with a large enough effect; inconclusive = small, poorly fitted or top-dose-only effect, or another doubt; inactive = no such curve, though single readings can be large or run the other way; note: potency is the fitted concentration of half-maximal effect; % is set by controls: 0 for no effect and ±100 for the full control effect
#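 Two-generation exposure (96 h) targets delayed-death phenotype. Reporter parasites carrying integrated firefly luciferase, in red cells at 2% hematocrit and 0.05% parasitemia final, kept at 37 C, 5% CO2; luminescence loss indicates inhibition.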
# NS1 inh = influenza NS1 inhibition | Potency, µM (top dose mostly 46.1 µM), for the others: at the highest dose activity, positive = more growth | hit rate 0.4% among 270,000; note: potency is the fitted concentration of half-maximal effect; actives are rising curves; nearly all actives have a fitted effect of over 50% in size
#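 OD600 was taken as the measure of yeast growth restored by compound in an NS1-expressing S. cerevisiae strain. Cells had been washed out of glucose medium and diluted 1:100 into galactose -URA medium, pH 6.0.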
# SARS PLP yeast = blocks SARS-CoV papain-like protease in a yeast assay | Potency, µM (highest dose often 32.9 µM), for the others: at the top dose activity, positive = growth rescue, most hits filed as activators | AID 485353 | hit rate 0.19% among 330,000 | S. cerevisiae expressing SARS-CoV PLpro, growth rescue; note: potency is the fitted concentration of half-maximal effect; 0% is about no effect; nearly all actives have a fitted effect of over 55% in size
# Shiga toxin inh = Shiga toxin inhibition. Vero cells, Shiga toxin protein synthesis inhibition reporter. inhibition, % at 38.7 µM. hit rate 9.2% among 290,000; in the data active = inhibition mostly above about 28%, no sharp cut-off; inactive = mostly below about 43%; note: 0% is about no effect
# Cycloheximide cs = counter-screen hit for Shiga toxin inhibitors, cycloheximide; cell reporter, cycloheximide protein synthesis inhibition counterscreen; max response, %; hit rate 12% among 300,000; in the data active = max response mostly above about 13%, no sharp cut-off; inactive = mostly below about 14%; note: read at 38.3 µM for the half of the compounds with a filed dose; 0% is about no effect
# Numbers without * were called inactive; u = inconclusive; x = not tested or not shown; ! = a repeat was not active; [ ] = another dose, or the depositor's remark. An excerpt weighted towards active compounds, which were near 21% of everything screened. Unless noted, calls come from the whole dose curve.
SMILES,Pf growth 48h,Pf growth 96h,NS1 inh,SARS PLP yeast,Shiga toxin inh,Cycloheximide cs
O=[N+]([O-])c1ccc(N2CCCC(C(F)(F)F)C2)c2ccncc12 (stereo not drawn),13.1µM*,u,-61.9%,-51.2%,28.0,-4.4
CN(CCOC(=O)/C=C/c1ccco1)Cc1ccccc1,31.8%,53.3%,3.3%,0.5%,-2.0,-1.2
Nc1ccccc1C(=O)OCC(=O)N1CCc2ccccc21,197.6%,x,-8.6%,-3.7%,79.1*,39.0*
COc1ccc(NC(=O)c2nc3nccc(C)n3n2)cn1,x,202.6%,5.9%,2.0%,44.3*,32.6*
O=C(Nc1cccc(S(=O)(=O)N2CCOCC2)c1)c1ccc(N2CCCC2=O)cc1,u,u,x,-2.9%,x,x
CCOC(=O)Cc1c(C)nc2c(-c3ccc(Cl)cc3)c(C)nn2c1C,u,4.4%,-0.1%,-1.3%,-11.5,-0.7
Cc1nc(-c2ccc(F)cc2)c(CC(=O)N2CCN(S(=O)(=O)c3cccc(F)c3)CC2)s1,u,u,x,-4.1%,x,x
CCOC(=O)N1CCC(NC(=O)c2cc(C(=O)Nc3ccc(OC)c(OC)c3)ccc2CO)CC1,-4.6%,u,-47.7%,5.9%,57.8,-2.9
CCOC(=O)C(=O)Nc1cc(Cl)ccc1C,2.1%,21.3%,u,-10.6%,3.7,-1.9
O=S(=O)(c1ccccc1)c1nnn2c1nc(NC1CCN(Cc3ccccc3)CC1)c1cc(Cl)ccc12,0.657µM*,1.3%,10.9%,-5.9%,-5.5,6.6
CCn1cc(/C=C(\NC(=O)c2ccccc2)C(=O)NCCCN2CCOCC2)c2ccccc21,-9.4%,40.9%,-3.1%,-5.1%,-4.5,-2.6
C=CCN1C(=O)c2ccccc2NC1c1ccc(Br)s1 (stereo not drawn),13.1µM*,10.4µM*,-2.5%,1.3%,-6.0,-5.8
CC(Sc1nc(N)cc(=O)[nH]1)C(=O)NNC(=O)c1cccc(Cl)c1 (stereo not drawn),28.6%,-19.9%,x,0.6%,x,x
O=c1[nH]c(CN2CC=C(c3ccccc3)CC2)nc2cc(C(F)(F)F)ccc12,x,u,26.4%,-10.8%,-4.9,0.3
COc1cc(/C=N/Nc2nc(C)cc(=O)[nH]2)ccc1O,34.0%,-3.6%,1.4%,-0.3%,-2.6,-1.7
O=C(O)CN1C(=O)/C(=C/c2ccc(SCc3ccccc3)o2)SC1=S,35.8%,1.7%,x,4.0%,-4.5,-0.7
O=c1[nH]c(CSc2ncn[nH]2)nc2ccccc12,16.2%,22.4%,2.6%,0.0%,16.0,1.5
CN(c1ccc(C(=O)Nc2ccc(Cl)cn2)cc1)S(=O)(=O)c1ccccc1,-12.9%,-27.2%,-48.3%,-1.6%,19.9,11.7
CCOc1c(Cl)cc(CNC(C)(C)CC(C)(C)C)cc1OC,10.4µM*,x,-6.5%,1.3%,-6.3,1.8
c1ccc(Cc2cc[n+](Cc3ccccn3)cc2)cc1,4.15µM*,1.04µM*,-5.4%,0.9%,20.2,0.8
O=C(NCc1ccccc1)NC(=O)c1ccccc1,22.7%,x,-7.0%,-4.1%,47.1,2.2
CCCCC(=O)Nc1cccc2c1C(=O)N(c1ccccc1)C2=O,3.4%,0.928µM*,-48.6%,-3.0%,-8.6,-0.6
Cc1ccc(C)c(N(C(=O)c2csnn2)C(C(=O)NC2CCCCC2)c2ccccn2)c1 (stereo not drawn),-20.1%,-1.2%,-5.4%,1.1%,-6.2,-1.4
CCOc1ccc(NC(=O)NC(=O)N(C(C)C)S(C)(=O)=O)cc1,2.1%,-1.2%,-1.0%,0.7%,21.4,1.1
Cc1ccc(S(=O)(=O)N(C)CC(=O)NNC(=O)CCC(=O)c2ccc(F)cc2)cc1,x,x,x,-8.6%,x,x
SMILES,Pf growth 48h,Pf growth 96h,NS1 inh,SARS PLP yeast,Shiga toxin inh,Cycloheximide cs
CS(=O)(=O)N1CCN(c2ccc(NC(=S)NC(=O)c3ccc4c(c3)OCO4)cc2)CC1,-9.5%,u,4.9%,-2.6%,-12.0,-2.0
COC(=O)c1c(NC(=O)CSc2nc3ccccc3c(=O)n2-c2ccccc2)sc(C)c1C,u,9.28µM*,8.9%,1.1%,-4.4,-4.6
COc1ccc(S(=O)(=O)N2CCCCCC2)cc1C(=O)N1CCN(c2ccccc2C)CC1,11.7µM*,5.86µM*,x,5.0%,x,x
CN(C)[C@H]1C(=O)C(C(N)=O)=C(O)[C@]2(O)C(=O)C3=C(O)c4c(O)cccc4[C@@](C)(O)[C@H]3C[C@@H]12,5.73µM*,0.721µM*,x,x,x,x
CCN1C=C(Cc2ccccc2C)C2=C(C1)C(c1ccccc1C)C(C#N)=C(N)O2 (stereo not drawn),x,2.94µM*,-15.1%,0.5%,3.3,4.2
Cc1ccc(CCNC(=O)CN(C)S(=O)(=O)c2ccc3c(c2)n(C)c(=O)c(=O)n3C)cc1,u,9.28µM*,2.1%,0.0%,-4.0,-2.6
O=C(Nc1ccc(F)cc1)N1CCN(c2ncccn2)CC1,-14.0%,-9.5%,1.2%,-0.2%,22.0,-1.9
CCc1cccc2c1NC(=O)C2(O)N1CCCC(C)C1 (stereo not drawn),u,91.9%,-0.4%,1.6%,x,11.6
Cc1ccc([N+](=O)[O-])cc1NC(=O)CCSc1ccc(Cl)cc1,17.6%,9.28µM*,-3.0%,-7.9%,-5.8,-3.0
CS(=O)(=O)c1ccc2nc(NC(=O)c3cc([N+](=O)[O-])cc([N+](=O)[O-])c3)sc2c1,-8.1%,4.2%,8.5%,-4.7%,x,-3.3
Cc1nc(NC(=O)c2ccc(OCC(C)C)cc2)sc1Cc1ccc2c(c1)OCO2,u,u,7.1%,-1.5%,30.3*,19.1*
CCCN1C(=O)/C(=C/c2ccc3c(c2)OCO3)NC1=S,3.0%,9.28µM*,x,5.8%,4.9,10.7
COc1ccc(C2CC2C(=O)c2ccccn2)cc1 (stereo not drawn),127.2%,136.9%,x,-4.8%,45.9,41.1*
CCN(CC)S(=O)(=O)c1ccc(N2CCOCC2)c(NC(=O)CNCCc2ccccc2)c1,u,u,-5.9%,0.2%,-5.0,0.5
O=C(CN1CCOCC1)Nc1ccc2c(c1)OCCO2,66.1%,42.9%,4.4%,-0.2%,49.9*,16.1*
C[C@]12CC[C@@H]3c4ccc(O)cc4CC[C@H]3[C@@H]1C[C@H](O)C2O (stereo partly drawn),-14.0%,u,x,x,x,x
CCCCOC(=O)Nc1cccc(C(C)=O)c1,56.2%,0.0%,-16.7%,-11.4%,71.9*,22.8*
O=C(Nc1ccccc1)C1=C[C@H](c2ccc3c(c2)OCO3)C[C@H](OCCCCO)O1,55.3%,u,-5.8%,-2.5%,117.1*,47.3*
O=C(CN1CCC(c2nc3ccccc3s2)CC1)N1CCCCC1,34.5%,9.8%,u,0.6%,32.8,16.5
CC(=O)NC(=S)Nc1ccc(NC(=O)c2cccnc2Cl)cc1,u,-3.6%,-7.2%,-1.5%,46.5,25.2*
S=C(Nc1ccc2c(c1)OCO2)N1CCN(Cc2ccco2)CC1,49.9%,399.2%,2.1%,-0.3%,28.0*,20.1*
CCCOc1ccc(C(=O)Nc2nc(C)c(Cc3ccc4c(c3)OCO4)s2)cc1,10.4µM*,u,6.3%,-4.4%,71.5*,23.9*
CCCCC(=O)Nc1ccccc1N1CCOCC1,2.4%,-2.7%,x,-1.2%,-3.6,5.9

# Assay outcomes: PubChem, National Center for Advancing Translational Sciences (NCATS)
